From PubChem BioAssay (NCI)
Compounds without any hit were thinned out: in the full panel of roughly 83,000, 20% have a hit.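 Single-concentration screen, 48 h exposure, 96-well plates. Endpoint: percent growth. Below 10 = active.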 Values without a mark were called inactive. Calls of active or inactive are those of the source.

Assays:
Assay in all cases: NCI-60 one-dose screen, 48 h (100 = growth as untreated, 0 = no growth, -100 = all killed)
Settings in all cases: 10 µM unless noted
[1] = tested on: NCI-H23 lung
[2] = tested on: NCI-H226 lung
[3] = tested on: NCI-H322M lung
[4] = tested on: HOP-62 NSCLC
[5] = tested on: NCI-H460 lung
[6] = tested on: HOP-92 NSCLC
[7] = tested on: NCI-H522 lung
[8] = tested on: A549/ATCC NSCLC
[9] = tested on: 786-0 renal
[10] = tested on: DU-145 prostate
[11] = tested on: K-562 leukemia
[12] = tested on: MALME-3M melanoma
[13] = tested on: MDA-MB-231 breast
[14] = tested on: RXF 393 renal
[15] = tested on: SF-268 CNS
[16] = tested on: SF-295 CNS
[17] = tested on: SF-539 CNS
[18] = tested on: UACC-257 melanoma
[19] = tested on: M14 melanoma

| Compound | growth [1] | growth [2] | growth [3] | growth [4] | growth [5] | growth [6] | growth [7] | growth [8] | growth [9] | growth [10] | growth [11] | growth [12] | growth [13] | growth [14] | growth [15] | growth [16] | growth [17] | growth [18] | growth [19] |
| --- | --- | --- | --- | --- | --- | --- | --- | --- | --- | --- | --- | --- | --- | --- | --- | --- | --- | --- | --- |
| COC(=O)c1nc(-c2ccccc2)oc1S(=O)(=O)NCC(c1ccc(Cl)cc1)N1CCOCC1 (configuration not stated) | 89.1% | 90.7% | 98.3% | 96.3% | 87.2% | 70.9% | 23.8% | 90.5% | 51.9% | 78.2% | 13.4% | 76.9% | 75.8% | 83.6% | 77% | 101% | 92.3% | 87.3% | 35% |
| CS(=O)(=O)Nc1cc(-c2ccc3ncc(C#N)c(Nc4ccc(F)c(Cl)c4)c3c2)cnc1Cl | -11.7% (active) | -0.649% (active) | 5.43% (active) | 1.41% (active) | 6.16% (active) | -1.46% (active) | -18.1% (active) | 5.08% (active) | 6.73% (active) | 10.2% | 16.2% | -38.6% (active) | -0.718% (active) | -39.2% (active) | 8.18% (active) | -28.2% (active) | -27.4% (active) | 4.72% (active) |  |
| O=P(O)(O)OCC1OC(n2cnc3c(NCc4ccco4)ncnc32)C(O)C1O (configuration not stated) | 18% | 20.4% | 28.3% | 16% | 12.6% | -7.22% (active) | -32.7% (active) | 7.15% (active) | 10.5% | -58.5% (active) | 63.3% | 87.4% | -21.5% (active) | 4.85% (active) | 29.3% | 34.7% | 16.1% | 77.6% | 34.5% |
| C#CCNC(=O)[C@]1(C)CCC[C@@]2(C)[C@H]1CC=C1C=C(C(C)C)CC[C@@H]12 | 100% | 97.6% | 100% | 98.7% | 106% | 109% | 96.2% | 97.6% | 96.8% | 103% | 121% | 97.5% | 96.3% | 120% | 89.3% | 91.6% | 108% | 110% | 98.6% |
| CC1(C)CC[C@]2(C(=O)N[C@H](CO)Cc3ccccc3)CC[C@]3(C)C(=CC[C@@H]4[C@@]5(C)CCCNC(C)(C)[C@@H]5CC[C@]43C)[C@@H]2C1 | 104% | 91.1% | 95.3% | 89% | 78.3% | 26.4% | 96.8% | 89.8% | 65.5% | 93.7% | 1.94% (active) | 106% | 70.1% | 78.4% | 85.7% | 102% | 90.4% | 106% | 71.4% |
| CC/C=C\CCC/C=C1/C(=O)C=C[C@@H]1C/C=C\CCCC(=O)OC | 34.9% | 77% | 101% | 42.3% | 52.4% | 83.4% | 11.7% | 79% | 69.3% | 60.4% | 0.856% (active) | 34.1% | 15.3% | 96.4% | 31% | 74.2% | 95.4% | 69.7% | 1.66% (active) |
| CCN1CCN(c2cc(C)nc(N(CCNc3ccnc4cc(Cl)ccc34)Cc3ccc4c(c3)OCO4)n2)CC1 | 13.6% | 47.7% | 28.3% | -14.3% (active) | 8.38% (active) | 44.6% | -81.7% (active) | 2.91% (active) | -76.8% (active) | 26.5% | -48.4% (active) | -65.8% (active) | -42.4% (active) | -82.5% (active) | 7.14% (active) | -63.5% (active) | -71.2% (active) | -59.9% (active) | -66.5% (active) |
| NC(=O)c1c(NC(=O)c2cccc(C(F)(F)F)c2)sc2c1CCC(=O)C2 | -2.9% (active) | 34.2% | 61.6% | 28.2% | 5.67% (active) | -45.1% (active) | -37.6% (active) | 17% | 17.8% | 29.2% | -2.81% (active) | -41% (active) | -45.5% (active) | -5.44% (active) | 19% | -12.9% (active) | -78.1% (active) | -6.24% (active) |  |
| C#CC#CC#CC#CC#CC#CC#CC#CCC1OC[C@H](COC(=O)O[C@@H](C(=O)O[C@H]2C[C@@]3(O)[C@@H](OC(=O)c4ccccc4)[C@@H]4[C@]5(OC(C)=O)CO[C@@H]5C[C@H](O)[C@@]4(C)C(=O)[C@H](OC(C)=O)C(=C2C)C3(C)C)[C@@H](NC(=O)c2ccccc2)c2ccccc2)O1 (some centres not stated) | 32.9% | 50.7% | 31.6% | 38.5% | 10.3% | 67.6% | 42.4% | 32.3% | 48.8% | 17.3% | 15.5% | 47.2% | 35.3% | -2.06% (active) | 45.9% | 15.2% | 8.47% (active) | 64.9% | 1.84% (active) |
| Cc1cc(Nc2ccc(C(=O)N3CCCC3)cc2)nc(NCCCNc2ccnc3cc(Cl)ccc23)n1 | 87.8% | 105% | 85.8% | 81.2% | 59.4% | 90.5% | 65.6% | 104% | 87.9% | 91.5% | 33.9% | 54.8% | 48.3% | 101% | 67.8% | 103% | 65% | 105% | 82.5% |
| COc1cc(-c2nc3cc(Cl)c(Cl)cc3[nH]2)ccc1OCC(=O)N=Nc1c(O)[nH]c2ccc(Cl)cc12 | -3.62% (active) | 30.4% | 35.2% | -36.7% (active) | 5.88% (active) | -19.7% (active) | 4.94% (active) | 45.8% | 2.74% (active) | 6.51% (active) | -11.7% (active) | -16.4% (active) | -43.8% (active) | -6.73% (active) | -24.5% (active) | -18% (active) | -36% (active) | 7.43% (active) | -35.8% (active) |
| CC(=O)c1ccc(Nc2nccc(-c3ccc4ccccc4c3)n2)cc1 | 94.4% | 57.1% | 97.8% | 102% | 98.4% | 97.5% | 45.6% | 89.1% | 96.9% | 105% | 59.6% | 101% | 102% | 85.1% | 93.6% | 100% | 100% | 104% | 97.6% |
| COc1ccc(/C=C/C(c2cc(OC)c(OC)c(OC)c2)n2ccnc2)cc1O (configuration not stated) | 55.7% | 88.4% | 45.8% | 47.2% | 16.5% | 30.5% | 24.6% | 29.1% | 34% | 37.8% | 13.6% | 57.7% | 53% | 33.1% | 56.1% | 16.6% | 23.1% | 34.2% | 18.6% |
| COC(=O)/C=C1/SC(=Nc2ccc([N+](=O)[O-])cc2)N(CCc2c[nH]c3ccc(O)cc23)C1=O | 64.9% | 86.1% | 87.5% | 27.5% | 17.4% | 27.3% | 57.4% | 69.3% | 44.2% | 57.3% | 52.5% | 68.6% | 61.1% | 27.3% | 43.7% | 59.5% | 66.2% | 55.8% | 46% |
| Cc1ccc(/C=C/C(=O)c2cccc(OCCCOc3cccc(C(=O)/C=C/c4ccc(C)cc4)c3)c2)cc1 | 69.5% | 77.5% | 85.1% | 102% | 75.9% | 92.5% | 76.2% | 81.2% | 57.9% | 88.9% | 52.9% | 98.8% | 86.8% | 85.7% | 79.6% | 77.4% | 83.8% | 96.4% | 73.4% |
| COc1cc(/C=N/Nc2ccc(Br)cc2)cc(OC)c1OC | 75.8% | 80.1% | 66.3% | 93.1% | 31.1% | 98.2% | 39.8% | 54.9% | 77.8% | 63.1% | 9.82% (active) | 55.5% | 47.5% | 102% | 52.5% | 60.9% | 63.5% | 84.6% | 18.4% |
